# Screens from PubChem.
# M1 ag = agonists of human M1 muscarinic receptor; CHO-K1 hM1, Fluo-8 calcium fluorescence, agonist mode; 0% DMSO, 100% acetylcholine EC100; activation, % at 3 µM; 0.33% of 360,000 active;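 active = activation above the run's mean compound activation plus 3 SD, cut at about 16% in these data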;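 also: peak over basal fluorescence ratio within a 140 s kinetic read after compound addition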
# Target sequence (P11229 whole entry, looked up): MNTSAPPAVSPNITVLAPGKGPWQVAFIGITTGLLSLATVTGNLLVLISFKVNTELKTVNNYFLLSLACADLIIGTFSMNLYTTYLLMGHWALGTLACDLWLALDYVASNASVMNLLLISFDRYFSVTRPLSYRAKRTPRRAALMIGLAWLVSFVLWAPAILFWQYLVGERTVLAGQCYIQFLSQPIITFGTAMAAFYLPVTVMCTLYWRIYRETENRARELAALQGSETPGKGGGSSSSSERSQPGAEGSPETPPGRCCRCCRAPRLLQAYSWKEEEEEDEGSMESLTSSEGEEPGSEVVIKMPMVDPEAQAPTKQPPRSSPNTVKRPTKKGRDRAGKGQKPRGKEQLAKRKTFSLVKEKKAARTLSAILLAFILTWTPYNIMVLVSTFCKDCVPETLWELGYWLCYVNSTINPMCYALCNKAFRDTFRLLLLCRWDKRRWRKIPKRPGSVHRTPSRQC
# CHO-K1 Ca ag = M1 agonist counterscreen hit in parental CHO-K1 cells; 0.48% of 360,000 active; Fluo-8 calcium fluorescence; scaled to maximal ATP response, vehicle zero; activation, % at 3 µM; AID 602248; in the data active = activation above about 15%;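 also: untransfected CHO-K1 host cells lacking M1 receptor as counterscreen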
# M1 antag = blocks human M1 muscarinic receptor; P11229; CHO-K1 hM1, Fluo-8 calcium fluorescence, ACh EC80 antagonist; inhibition, % at 3 µM; 1.3% of 360,000 active; AID 588852;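 active = percent inhibition above its own plate's cutoff, namely the mean of that plate's compound wells plus 3 SD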;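 also: peak over basal fluorescence ratio during 140 s after agonist addition; 0% = ACh EC80 plus DMSO and 100% = DMSO alone without agonist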
# M1 PAM parental = counter-screen for M1 PAMs: effect in parental CHO-K1 cells; ATP EC20, Fluo-8 calcium fluorescence; 0% at ATP EC20, 100% at ATP max; activation, % at 3 µM; 0.02% of 360,000 active; AID 602247;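 active = activation above the run cutoff, the mean activation of all test compounds plus 3 SD, cut at about 40% in these data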;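 also: peak over basal fluorescence ratio in a 140 s read after ATP addition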
# CHO-K1 Ca antag = counter-screen for M1 antagonists: effect in parental CHO-K1 cells; ATP-induced calcium, Fluo-8 fluorescence; inhibition, % at 3 µM; 0.6% of 360,000 active; AID 602250;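 active = inhibition above a per-plate cutoff, the plate's mean sample inhibition plus 3 SD, cut at about 24% in these data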;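 also: 0% = DMSO plus EC80 ATP and 100% = DMSO alone without ATP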
# CHRM1 PAM = human CHRM1 positive allosteric modulation | P11229 | CHO-K1 hM1, Fluo-8 calcium fluorescence, ACh EC20; 0% = ACh EC20, 100% = maximal ACh | activation, % at 3 µM | 0.088% of 360,000 active | AID 588819; in the data active = activation above about 19%, passing the limit was not always enough
# Active calls of the source: *. Only some compounds are listed: those with a hit (about 2.4% of all), similar ones and a draw of the others.
SMILES,M1 ag,CHO-K1 Ca ag,M1 antag,M1 PAM parental,CHO-K1 Ca antag,CHRM1 PAM
CCSc1ccc2c(c1)N(CCCN1CCN(C)CC1)c1ccccc1S2,-6,3,22,14,7,-19
Cc1onc(-c2ccccc2)c1C(=O)NNC(=O)c1ccccc1,-2,0,-17,12,-15,10
OCC[C@@H]1C[C@@H](O)[C@H](O)[C@]2(Cc3ccccc3O2)O1,-4,0,10,1,0,0
CC1=C(C)/C(=N\OS(=O)(=O)c2ccc(C)cc2)C=CC1=O,2,7,31*,-10,34*,-10
Cc1ccc([C@H]2N[C@]3(CCCN(Cc4ccc(Br)cc4)C3=O)[C@H]3C(=O)N(Cc4ccccc4)C(=O)[C@@H]23)cc1,-4,2,0,3,-14,-1
CCOc1cc(S(=O)(=O)NCc2ccncc2)ccc1Cl,1,12,23,-15,55*,-19
O=C(NCc1ccc(F)cc1)c1cc(C2CCCN(C(=O)c3ccc4ccccc4c3)C2)on1 (stereo not given),-3,2,8,6,-2,-8
O=C(CSc1c2c(nc3ccc(Cl)cc13)CCCC2)N1CCN(C(=O)c2ccco2)CC1,-5,3,-3,20,-17,-1
COc1ccc(C(=O)Nc2ccc3ccccc3c2)cc1,-4,1,-6,16,-5,9
S=C(NCc1ccccc1)NCc1cccc(Cl)c1,-2,3,-7,10,60*,-3
COc1ccc2c(COC(=O)CNS(=O)(=O)c3ccccc3)cc(=O)oc2c1,-4,2,5,7,-13,0
CC[N+](C)(CC)CCC(c1ccccc1)C1CCCCC1 (stereo not given),-9,1,100*,28,-8,-29
CSc1ccccc1NS(=O)(=O)c1ccccc1,-2,0,-4,-8,25*,8
CC(Sc1nnc(N)s1)C(=O)c1c(N)n(C)c(=O)n(C)c1=O (stereo not given),-1,18*,1,0,14,3
CC(C)CNC(=O)COC(=O)C1c2ccccc2Oc2ccccc21,-5,1,-13,-9,-5,13
CC(C)=NOCC(=O)Nn1c(COc2c(C)cccc2C)nc2ccccc2c1=O,-2,3,-21,4,-7,17
O=C(CCCN1CCC(O)(c2cccc(C(F)(F)F)c2)CC1)c1ccc(F)cc1,8,5,-2,17,-9,-4
Cc1cc(C)c[n+](CC(=O)c2ccc(NC(=O)c3ccccc3)cc2)c1,-5,0,-5,7,-13,6
OCc1ccccc1OCCCN1CCC(Cc2ccccc2)CC1,-9,0,33*,-16,4,-20
CCOCCNC(=O)c1ccccc1C(=O)NCCOCC,-3,0,-8,-3,30*,7
C[C@@]12C(=O)Nc3ccc(F)cc3C(=O)N1[C@H]1c3ccccc3OC[C@@H]1[C@@H]2c1ccccc1,-7,1,89*,12,-7,-37
COc1nc(OC)nc(Oc2ccc([N+](=O)[O-])cc2Cl)n1,-8,0,-6,12,-6,5
CCOC(=O)C1(CCCc2ccccc2)CCN(C(=O)CCC2=NNC(=O)CC2)CC1,-6,25*,6,3,17,-5
COc1ccc(CCNC(=O)Cn2nnc(-c3ccccc3F)n2)cc1OC,1,1,-12,11,-19,11
CCOC(=O)N1CCN(CC(O)COc2ccccc2C(C)C)CC1 (stereo not given),20*,0,-2,-1,5,-5
SMILES,M1 ag,CHO-K1 Ca ag,M1 antag,M1 PAM parental,CHO-K1 Ca antag,CHRM1 PAM
CCC(c1nnnn1Cc1ccc(OC)cc1)N1CCN(c2ccc(OC)cc2)CC1 (stereo not given),-2,0,-4,-15,25*,6
CN1CCS/C1=C/C=C1\SC(=S)N(CC(=O)O)C1=O,16*,26*,7,13,1,-5
O=C([C@@H]1CCCN1C1=NS(=O)(=O)c2ccccc21)N1CCN(c2ccccc2)CC1,-5,1,-10,-2,0,5
COc1ccc(OC)c(S(=O)(=O)N2CCN(C34CC5CC(CC(C5)C3)C4)CC2)c1,-6,1,48*,2,-2,-20
CCCOC(=O)c1ccc(Oc2coc3c(CN(CC)CC)c(O)ccc3c2=O)cc1,-11,0,89*,-5,3,-26
Cc1nc(C(=O)N2CCCC(C(=O)c3cccc(OC(C)C)c3)C2)cs1 (stereo not given),0,4,-4,1,1,6
CCOC(=O)C1CCCN(C2=C(NS(=O)(=O)c3ccc(Br)cc3)C(=O)c3ccccc3C2=O)C1 (stereo not given),41*,4,30,-9,5,-20
c1ccc(CSc2nnc(-c3ccncc3)o2)cc1,0,0,-2,-6,2,16
CC(C)c1cccc(C(C)C)c1NC(=O)c1ccccc1,-6,1,-2,-8,-4,5
CC(C)CCOc1ccc(C2CC(=O)N(C)C2=O)cc1 (stereo not given),-4,0,-15,15,-9,12
Cc1c(S(=O)(=O)Nc2ccc(Br)cc2)c(=O)n(C)c(=O)n1C,-4,7,30*,10,7,-15
CCN(CC)S(=O)(=O)c1cc(NC(=O)c2ccc(Br)s2)ccc1C,-3,3,9,-6,36*,-15
C=C(C)CSc1nc2sc3c(c2c(=O)n1-c1ccccc1)CCN(C)C3,-11,1,36*,15,-7,-24
COc1ccc(NC(=O)CC2(CC(=O)N3CCOCC3)CCCC2)cc1Cl,-8,0,56*,-19,17,-17
COc1ccc([C@@H]2C[C@H]3[C@@H](CN2S(=O)(=O)c2ccccc2)C(=O)C[C@@H](c2cccc(Cl)c2)N3S(=O)(=O)c2ccc(C)cc2)cc1,-2,2,21,9,24*,-2
CC1CC2(CCCCC2)N2C(=O)C(=O)c3cccc1c32 (stereo not given),17*,-1,-9,18,-13,7
COc1ccccc1NC(=O)c1ccccc1-c1nc(-c2ccccc2OC)no1,0,5,29*,23,0,-11
NS(=O)(=O)c1ccc(NC(=S)NCCc2ccccc2)cc1,-2,0,-2,10,-4,10
O=C(CCN1CCN(c2ccccc2)CC1)N/N=C/c1ccccc1OC(F)F,-13,0,2,12,-12,9
Cn1c(CCN2CCN(c3ccccn3)CC2)nc2cc(NS(=O)(=O)c3ccccc3)ccc21,0,9,69*,1,-2,-23
COCc1cc(C)nc(SCC[N+](C)(C)CC(=O)c2ccc(Br)cc2)c1C#N,-8,1,70*,20,-16,-26
